Measured values from PubChem BioAssay (EPA / NIEHS).
Activity calls are given as the source filed them. How the source made its calls: active means hit-call score of the fitted dose curve at least 0.9, where 1 is the maximum; inactive means score below 0.9.

Columns and labels:
Conditions in all cases: mRNA level, 48 h; actives raise or lower the signal
[1] = read-out: Peroxisomal acyl-coenzyme A oxidase 1 (ACOX1) gene, ACOX1 (gene 51); assay: LTEA_HepaRG_ACOX1: Life Technologies and Expression Analysis (LTEA) Assay for Peroxisomal acyl-coenzyme A oxidase 1 (ACOX1) gene using HepaRG (AID 2283467)
Summary of the method: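 HepaRG cells, plated 48 h then switched to serum-free induction medium, were exposed in duplicate for 48 h to 8-point half-log concentrations up to 100 uM in 0.5% DMSO. ACOX1 mRNA was measured by qRT-PCR, normalized to ACTB/GAPDH/POLR2A, and fitted bidirectionally versus DMSO.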

[2] = read-out: Alkaline Phosphatase, Placental (ALPP) gene, ALPP (gene 250); assay: LTEA_HepaRG_ALPP: Life Technologies and Expression Analysis (LTEA) Assay for Alkaline Phosphatase, Placental (ALPP) gene using HepaRG (AID 2283468)
Summary of the method: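 HepaRG cells plated 48 h, then exposed in duplicate for 48 h in serum-free induction medium to 8-point half-log series from 100 uM in 0.5% DMSO. ALPP mRNA by TaqMan qRT-PCR, normalized to ACTB/GAPDH/POLR2A; bidirectional fit versus DMSO.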

[3] = read-out: Bcl-2 (BAD) gene, BAD (gene 572); assay: LTEA_HepaRG_BAD: Life Technologies and Expression Analysis (LTEA) Assay for Bcl-2 (BAD) gene using HepaRG (AID 2283469)
Protocol: LTEA_HepaRG is a cell based, multiplexed-readout assay that uses HepaRG, a human liver cell line, with measurements taken at 48 hours after chemical dosing on a 96-well plate.LTEA_HepaRG_BAD is one of 102 assay component(s) measured in the LTEA HepaRG cell culture assay. It is a marker of Cell proliferation, survival, death.Data from the assay component LTEA_HepaRG_BAD was analyzed into 1 endpoint. This assay endpoint, LTEA_HepaRG_BAD, was analyzed with bidirectional fitting relative to DMSO as the negative control and baseline of activity. Using a type of inducible reporter, measures of mRNA induction for gain or loss-of-signal activity can be used to understand regulation of transcription factor activity. To generalize the intended target to other relatable targets, this assay endpoint is annotated to the cell cycle intended target family, where the subfamily is Cell proliferation, survival, death.
A total of 1060 chemcials from the ToxCast library were tested in eight-point concentration-response experiments. Cell culture and cytotoxicity assays were conducted at Thermo Fisher Scientific's Custom Services facility (Madison, WI). A single lot of human HepaRG cells (Thermo Fisher Scientific, Frederick, MD) was used for the cell culture experiments. 96-well format collagen type I coated plates of human HepaRG cells were prepared using established methods. Briefly, cryopreserved HepaRG cells were thawed, plated at a density of approximately 100,000 cells/well in HepaRG Thaw, Plate, and General Purpose media (HPRG770, Thermo Fisher Scientific), and incubated for 48 hours. […] Fluidigm's 96.96 Dynamic ArrayTM (Fluidigm, Amsterdam, the Netherlands) technology was used for gene expression analyses by quantitative reverse transcription polymerase chain reaction (qRT-PCR, performed by Quintiles/Expression Analysis, Durham, NC)89. […]

[4] = read-out: Bcl-2 (BAX) gene, BAX (gene 581); assay: LTEA_HepaRG_BAX: Life Technologies and Expression Analysis (LTEA) Assay for Bcl-2 (BAX) gene using HepaRG (AID 2283470)
Summary of the method: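 Differentiated HepaRG cells exposed 48 h in serum-free induction medium, eight half-log concentrations from 100 uM, in duplicate, 0.5% DMSO vehicle. BAX mRNA by TaqMan qRT-PCR, normalised to ACTB, GAPDH and POLR2A.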

[5] = read-out: adenosine kinase (ADK) gene, ADK (gene 132); assay: LTEA_HepaRG_ADK: Life Technologies and Expression Analysis (LTEA) Assay for adenosine kinase (ADK) gene using HepaRG (AID 2283471)
Summary of the method: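 ADK expression quantified by qRT-PCR, normalised to three housekeeping genes, after 48 h exposure of HepaRG cells to eight concentrations (top 100 uM, half-log steps, duplicate, 0.5% DMSO). Up- or down-regulation fitted relative to vehicle.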

[6] = read-out: Alpha-fetoprotein (AFP) gene, AFP (gene 174); assay: LTEA_HepaRG_AFP: Life Technologies and Expression Analysis (LTEA) Assay for Alpha-fetoprotein (AFP) gene using HepaRG (AID 2283472)
Summary of the method: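 Differentiated human HepaRG cells exposed 48 h in serum-free induction medium, 8-point half-log series from 100 uM in 0.5% DMSO, duplicate. AFP mRNA by qRT-PCR, normalized to ACTB, GAPDH, POLR2A; bidirectional fit vs DMSO.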

[7] = read-out: BCL2L11 (gene 10018); assay: LTEA_HepaRG_BCL2L11: Life Technologies and Expression Analysis (LTEA) Assay for Bcl-2 (BCL2L11) gene using HepaRG (AID 2283473)
Summary of the method: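 Differentiated human HepaRG cells were exposed 48 h in serum-free induction medium to eight half-log concentrations up to 100 uM in 0.5% DMSO, in duplicate. BCL2L11 mRNA was quantified by TaqMan qRT-PCR, normalized to ACTB, GAPDH and POLR2A; induction or repression fitted versus DMSO.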

[8] = read-out: Apolipoprotein A-V (APOA5) gene, APOA5 (gene 116519); assay: LTEA_HepaRG_APOA5: Life Technologies and Expression Analysis (LTEA) Assay for Apolipoprotein A-V (APOA5) gene using HepaRG (AID 2283474)
Summary of the method: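 Differentiated HepaRG cells in serum-free induction medium, exposed 48 h in duplicate to eight half-log concentrations topping at 100 uM (0.5% DMSO). APOA5 mRNA by Fluidigm TaqMan qRT-PCR, normalized to ACTB, GAPDH and POLR2A; bidirectional fit versus DMSO.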

[9] = read-out: Apoptosis regulator Bcl-2 (Homo sapiens) (UniProt P10415); assay: LTEA_HepaRG_BCL2: Life Technologies and Expression Analysis (LTEA) Assay for Bcl-2 gene using HepaRG (AID 2283475)
Summary of the method: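 Differentiated human HepaRG cells in serum-free induction medium exposed 48 h, in duplicate, to 8-point half-log series from 100 uM in 0.5% DMSO. BCL2 mRNA by qRT-PCR (TaqMan/Fluidigm), normalized to ACTB, GAPDH, POLR2A; bidirectional fit against DMSO.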

[10] = read-out: Bcl-2 (BID) gene, BID (gene 637); assay: LTEA_HepaRG_BID: Life Technologies and Expression Analysis (LTEA) Assay for Bcl-2 (BID) gene using HepaRG (AID 2283476)
Summary of the method: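 Gene expression by qRT-PCR in HepaRG cells after 48 h exposure, duplicate wells, eight half-log concentrations topping at 100 uM in 0.5% DMSO. Normalized to ACTB, GAPDH, POLR2A; bidirectional fitting relative to DMSO.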

Measured: outcome

Apoptosis regulator Bcl-2 (Homo sapiens), sequence (P10415 whole entry, looked up): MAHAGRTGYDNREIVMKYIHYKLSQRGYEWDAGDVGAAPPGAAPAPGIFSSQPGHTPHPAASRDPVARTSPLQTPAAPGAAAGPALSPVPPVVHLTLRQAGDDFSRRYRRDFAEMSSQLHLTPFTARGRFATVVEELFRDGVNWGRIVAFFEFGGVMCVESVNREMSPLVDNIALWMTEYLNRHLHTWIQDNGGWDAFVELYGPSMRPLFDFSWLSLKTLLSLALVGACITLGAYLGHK

Nc1ccc(C(=O)O)cc1
inactive: all assays above

C1CNCCN1
inactive: all assays above

Cc1ccc([N+](=O)[O-])cc1N
inactive: all assays above
